Source: PubChem (National Center for Advancing Translational Sciences (NCATS))
An excerpt weighted towards active compounds, which were near 3.9% of everything screened.
PLK1 PBD block: PLK1 (human) polo-box domain binding inhibition. P53350. Plk1 PBD binding of FITC phosphopeptide, fluorescence polarization. Potency, µM, most hits filed as inhibitors. actives 2.8% (n = 360,000); also: series mostly up to about 57 µM; nearly all actives have a fitted effect of over 65% in size
BRCA1 expr act: BRCA1 expression activation; Potency, µM (titrated, usually from 46.1 µM), actives largely listed as activators; AID 624202; MCF7-BRCA1-FFLuc reporter, luminescence, 48 h; response scale: scaled: vehicle 0%, 10 µM genistein 100%; actives 1.1% (n = 380,000); also: nearly all actives have a fitted effect of over 80% in size
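Compounds are tested at multiple concentrations on MCF7 BRCA1-luciferase reporter cells seeded at 2000 per well; after 48 h, a single luminescence end-point is taken and curves fitted to the normalized data.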
Tb PFK block: blocks T. brucei phosphofructokinase | O15648 | T. brucei PFK, ADP-Glo luminescence | Potency, µM (series often up to 57.5 µM), actives largely listed as inhibitors | actives 0.17% (n = 330,000) | AID 485367; also: nearly all actives have a fitted effect of over 60% in size
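Compounds were pin-transferred as a titration series up to 57 uM into substrate buffer (0.5 mM F6P, 0.1 mM ATP, pH 8.0), then 1.25 nM PFK was added and reactions ran 45 min before ADP-Glo detection.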
VDR inh: blocks the human vitamin D receptor. Potency, µM, usual class: inhibitors. P11473. actives 0.93% (n = 400,000). VDR-SRC2-3 peptide fluorescence polarization, 2 h. AID 504847
Target sequence (P11473 whole entry, looked up): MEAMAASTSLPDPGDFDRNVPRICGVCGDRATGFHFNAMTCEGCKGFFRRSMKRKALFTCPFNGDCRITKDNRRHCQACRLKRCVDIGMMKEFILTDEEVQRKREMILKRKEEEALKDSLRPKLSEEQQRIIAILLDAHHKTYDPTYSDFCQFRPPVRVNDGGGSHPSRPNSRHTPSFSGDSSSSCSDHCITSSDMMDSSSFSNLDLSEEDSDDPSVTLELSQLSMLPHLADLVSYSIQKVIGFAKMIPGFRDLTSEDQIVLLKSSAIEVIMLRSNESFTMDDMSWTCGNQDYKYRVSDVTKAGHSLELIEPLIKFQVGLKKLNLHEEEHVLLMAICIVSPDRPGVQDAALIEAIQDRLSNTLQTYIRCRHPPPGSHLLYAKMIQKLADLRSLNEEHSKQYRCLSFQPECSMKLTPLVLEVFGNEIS
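Measured by FP: displacement of SRC2-3 coactivator peptide from VDR by library compounds, following a two-hour ambient incubation.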
Of the large screens only hits and unclear results are named; the others gave an inactive call. Calls follow the shape of the dose curve; as a rule, active = well fitted curve in the direction sought with a large enough effect; inconclusive = small, poorly fitted or top-dose-only effect, or another doubt; inactive = no such curve, though single readings can be large; an effect the other way counts as inactive or inconclusive.

COc1ccc(/C=N/n2c(COc3ccccc3)n[nH]c2=S)cc1OC	PLK1 PBD block 19µM
O=C(CSc1n[nH]c(=O)[nH]c1=O)N/N=C/C=C\c1ccccc1	PLK1 PBD block 24µM
O=C(OCc1cc(=O)n2ccsc2n1)c1ccc(O)cc1O	BRCA1 expr act 11.2µM
CCOC(=O)Cc1nnc(NC(=O)C(CC)Sc2nc(C)cc(=O)[nH]2)s1 (centres undefined)	PLK1 PBD block 21µM, VDR inh inconclusive
CN(CC(=O)N/N=C/c1ccc(F)cc1)S(=O)(=O)c1ccccc1	none (no result: Tb PFK block, VDR inh)
COc1ccc(C(=O)CSc2nnc(-c3ccco3)n2CC2CCCO2)cc1 (centres undefined)	none
CN(C)CCN1CC(O)=C(c2nc3ccccc3s2)C1=N	none
CCCCCCCCCCCCCCCC(=O)N[C@@H](COP(=O)(O)O)C(=O)O	VDR inh 13µM (no result: PLK1 PBD block, BRCA1 expr act, Tb PFK block)
CC(C)N(C)CCOC(=O)c1ccccc1Br	PLK1 PBD block 24µM, VDR inh inconclusive
CC(C)CNC(=O)C1(C)CCCN1C(=O)Cc1cccc2ccccc12 (centres undefined)	none (no result: Tb PFK block, VDR inh)
CCCOc1ccc(CCC(=O)N/N=C/c2ccncc2)cc1	PLK1 PBD block 23.8µM, VDR inh inconclusive
CC(=O)N1c2ccc(S(=O)(=O)N3CCC(C(=O)Nc4cccc(C(F)(F)F)c4)CC3)cc2CC1C (centres undefined)	PLK1 PBD block 26.7µM
O=P(O)(O)O[C@@H]1[C@H](O)[C@H](O)[C@@H](OP(=O)(O)O)[C@H](OP(=O)(O)O)[C@H]1O	none (no result: PLK1 PBD block, BRCA1 expr act, Tb PFK block)
CC(CCc1ccccc1)NC(=O)Cc1ccc([N+](=O)[O-])cc1 (centres undefined)	PLK1 PBD block 30µM, VDR inh inconclusive
C=CCn1cccc(C(=O)Nc2ccc(OCC)cc2)c1=O	PLK1 PBD block 24µM
Nc1ccc2nc3c(=O)n(CCc4ccccc4)c(=O)[nH]c3nc2c1	PLK1 PBD block 4.2µM
O=C1OCc2nc3cc4c(cc3c(-c3ccc(F)cc3)c21)OCO4	PLK1 PBD block 24µM, VDR inh inconclusive
CC(=O)N1CC[C@@H]2CC(=O)CC[C@@H]21	none (no result: PLK1 PBD block, BRCA1 expr act, Tb PFK block)
CN(Cc1cc(Cl)cc(Cl)c1)CC(C(=O)c1ccccc1)c1ccccc1 (centres undefined)	none (no result: Tb PFK block)
COc1ccc([C@@H]2CC=C(C(=O)O)[C@H](c3ccc(Br)cc3)N2S(=O)(=O)c2ccc(C)cc2)cc1OC	none
Cc1oc(=O)c(NC(=O)c2ccccc2)cc1C(=O)c1ccccc1	VDR inh 18µM
CCCc1c2c(cc3c(=O)cc(C(=O)OCC)oc13)CCCC2	PLK1 PBD block 21µM, VDR inh inconclusive
Cc1c(-c2ccccc2)[nH]n2c(=O)c3c(nc12)CCCC3	BRCA1 expr act 3.16µM
CCN1C(=NCCOC)N[C@@H](CCc2ccccc2)[C@H](C(=O)OC)[C@H]1C	none
COc1cc(OC)c(C2CC(=O)N3CN(c4ccccc4)CSC3=C2C#N)cc1OC (centres undefined)	PLK1 PBD block 26.7µM, VDR inh 10µM
O=C(NCC1CCCO1)c1ccccc1NS(=O)(=O)c1ccc(Br)s1 (centres undefined)	PLK1 PBD block 24µM (no result: Tb PFK block)
COc1ccc(S(=O)(=O)Nc2c(O)ccc3ccccc23)cc1OC	PLK1 PBD block 30µM, VDR inh inconclusive (no result: Tb PFK block)
CCN(CC)c1ccc(CNCCCSc2nnnn2C)cc1	none (no result: PLK1 PBD block, BRCA1 expr act, Tb PFK block)
C[C@@H](CO)NC(=O)c1ccc2c3n(nc2c1)-c1ccc(Cl)cc1CO3	BRCA1 expr act inconclusive
O=c1c(N2CCN(c3ccccc3)CC2)csc2ccc(Cl)cc12	none (no result: PLK1 PBD block, BRCA1 expr act, Tb PFK block)
N#CC1=C(N)Oc2n[nH]c(-c3cccs3)c2C1c1cccs1 (centres undefined)	PLK1 PBD block 24µM
Cc1ccccc1OCC(=O)N/N=C/c1ccc(N2CCOCC2)o1	PLK1 PBD block inconclusive, VDR inh 40µM
CCCc1nnc(NC(=O)Nc2ccccc2OC)s1	BRCA1 expr act 22µM
COc1ccc(/C(C)=N/NC(=O)c2ccccc2OCc2ccccc2)c(OC)c1	PLK1 PBD block 19µM, VDR inh inconclusive
CCCNC(=O)c1nc(C)n(-c2ccc([N+](=O)[O-])cc2)n1	PLK1 PBD block 26.7µM
Cn1c(=O)c(NC2CCCCC2)c2c3c(cccc31)C(=O)c1ccccc1-2	PLK1 PBD block inconclusive
CCC(=O)Nc1ccc(-c2nnc(SCc3ccccc3)n2C)cc1	none (no result: PLK1 PBD block, Tb PFK block, VDR inh)
CCCSc1nnc(NC(=O)CSc2sc3c(O)cc(=O)[nH]c3c2C#N)s1	PLK1 PBD block 17µM
COc1ccc(-n2ccnc(NCc3ccc(Cl)cc3)c2=O)cc1	none (no result: PLK1 PBD block, Tb PFK block)
CC(Oc1ccc(Cl)cc1Cl)c1nc(-c2ccccn2)no1 (centres undefined)	BRCA1 expr act 11µM
O=C1NN(c2ccccc2)C(=O)/C1=C/c1coc2ccccc2c1=O	PLK1 PBD block inconclusive, VDR inh 39.8µM
Cc1ccc(-n2ncc(C(=O)NCCN3CCN(C)CC3)c2C2CCN(C(=O)OC(C)(C)C)CC2)c(C)c1	none (no result: PLK1 PBD block, BRCA1 expr act, Tb PFK block)
S=c1[nH]nc(-c2ccccc2)o1	PLK1 PBD block 29.9µM
O=C(/C=C/c1ccccc1)Nc1cccnc1Cl	BRCA1 expr act 10µM
CCCCNC(=O)C1C(c2ccc(OC)cc2)=Nc2ccccc2N1C(=O)c1ccc2ncccc2c1 (centres undefined)	none (no result: BRCA1 expr act, Tb PFK block, VDR inh)
COC(=O)c1ccc(CN(C)S(=O)(=O)c2ccc(C)cc2)o1	none
C=CC(C1=CC(=O)C(OC)=CC1=O)c1ccccc1 (centres undefined)	VDR inh 8.9µM (no result: PLK1 PBD block, BRCA1 expr act, Tb PFK block)
CC(=O)N1[C@H](C)C=C[C@]1(Cc1ccccc1)C(=O)NCCN1CCOCC1	none (no result: Tb PFK block)
CCn1c(C)c(C)c2cc(C(=O)NCc3cccc(C)c3)ccc21	none (no result: PLK1 PBD block, BRCA1 expr act, Tb PFK block)
CC1=C(C(=O)OC2CCCC2)C(c2ccccc2C(F)(F)F)CC(=O)N1 (centres undefined)	none (no result: PLK1 PBD block, Tb PFK block)
Cc1ccc2nc(CCc3nc4ccc(C)cc4o3)oc2c1	PLK1 PBD block 5.97µM, VDR inh inconclusive
Cc1ccc(S(=O)(=O)N2[C@@H](c3ccc(Br)cc3)C(C(=O)O)=CC[C@H]2c2ccc(Cl)cc2)cc1	PLK1 PBD block 26.7µM
CCOC(=O)C1=C(COC(=O)c2cccc(Br)c2)NC(=O)NC1C (centres undefined)	none
COc1cccc(CN2C(=O)NC3(CCCCCC3)C2=O)c1	none
OC[C@H]1O[C@@H](c2nc(-c3nc(-c4ccc(F)cc4)no3)cs2)[C@H](O)[C@@H]1O	BRCA1 expr act inconclusive (no result: Tb PFK block, VDR inh)
Cc1ccc(OC(=O)c2ccc(S(=O)(=O)N(C)C)cc2)c(-n2nc3ccccc3n2)c1	BRCA1 expr act 13µM
Cc1noc(NS(=O)(=O)c2ccc(NC(=O)CSc3nc4c(cc3C#N)CCCC4)cc2)c1C	PLK1 PBD block inconclusive
Cc1cccc(OCCOCCSc2ncccn2)c1	none
CC(C)Nc1nc2ccccc2c(=O)[nH]1	PLK1 PBD block 21.2µM, VDR inh inconclusive
COc1ccc2cc(C(N)=O)c(=Nc3ccccc3)oc2c1	BRCA1 expr act inconclusive
Cc1ccc2nc(-c3cccc(-c4nc5ccc(C)cc5o4)n3)oc2c1	VDR inh 50.1µM (no result: PLK1 PBD block, Tb PFK block)
CC1(C(=O)N2Cc3ccccc3C2)CCN1C(=O)C1(c2ccc(Cl)cc2)CC1 (centres undefined)	none (no result: Tb PFK block, VDR inh)
